The values that follow come from PubChem BioAssay (NCI).

Test systems include HCT-15 colon; HT29 colon; SNB-75 CNS; SNB-19 CNS; U251 CNS; PC-3 prostate; SK-MEL-5 melanoma; UACC-62 melanoma; LOX IMVI melanoma; SK-MEL-28 melanoma; SK-MEL-2 melanoma; EKVX NSCLC; SN12C renal; UO-31 renal; TK-10 renal; ACHN renal; CAKI-1 renal; A498 renal; CCRF-CEM leukemia; MOLT-4 leukemia.
What all share (assay): NCI-60 one-dose screen, 48 h (100 = growth as untreated, 0 = no growth, -100 = all killed)
Holding throughout (settings): 10 µM unless noted

Compounds without any hit were thinned out: in the full panel of roughly 83,000, 20% have a hit.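 Interpretation: 100, growth as untreated; towards 0, rising growth inhibition; 0, no net growth; 0 to -100, cell death. Compounds scoring below 10 were considered active.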 Unmarked numbers belong to inactive results. The source made the active and inactive calls.

`Cc1ccc2c(c1)=C/C(=C\c1cc(-c3ccccc3)[nH]c1O)C(=O)N=2`: the growth was 26.7% in the experiment with HCT-15 colon; 7.77% (active) in the experiment on HT29 colon; 48% in the experiment on SNB-75 CNS; 34.1% in the experiment on SNB-19 CNS; 40.1% in the experiment with U251 CNS; 61.2% with PC-3 prostate. Also, the growth in the experiment with SK-MEL-5 melanoma is 47%; in the experiment with UACC-62 melanoma it was 29.9%; in the experiment on LOX IMVI melanoma, 35.8%; in the experiment on SK-MEL-28 melanoma, 60.8%; in the experiment on SK-MEL-2 melanoma, 3.31% (active); with EKVX NSCLC, 52%. Besides, the growth in the experiment with SN12C renal was 42.5%; in the experiment with UO-31 renal, 55.4%; in the experiment on TK-10 renal it was 68.3%; in the experiment with ACHN renal it was 65.6%; with CAKI-1 renal it was 42.3%; in the experiment with A498 renal, 24.7%. Further, the growth in the experiment on CCRF-CEM leukemia is 20%; in the experiment on MOLT-4 leukemia it was 18.8%.
In the case of `CC1=Nc2cnc(Nc3ccc(N4CCCCC4)cc3)nc2Nc2ccccc21`, the growth in the experiment on HCT-15 colon is 62.6%; in the experiment with HT29 colon, 62.5%; in the experiment on SNB-75 CNS it was 86.7%; in the experiment with SNB-19 CNS it was 94.9%; with U251 CNS, 83.8%; in the experiment on PC-3 prostate, 19.6%. Moreover, the growth is 41.6% with SK-MEL-5 melanoma; 55.2% in the experiment on UACC-62 melanoma; 75.8% in the experiment on LOX IMVI melanoma; 84.7% with SK-MEL-28 melanoma; 86% in the experiment with SK-MEL-2 melanoma; 68.8% in the experiment on EKVX NSCLC. Besides, the growth in the experiment on SN12C renal is 69.7%; in the experiment on UO-31 renal, 49.7%; in the experiment with TK-10 renal it was 97.3%; in the experiment with ACHN renal, 68.1%; in the experiment with CAKI-1 renal, 79.3%; in the experiment on A498 renal it was 55.8%. Also, the growth in the experiment with CCRF-CEM leukemia is 31.5%; with MOLT-4 leukemia, 26.7%.
With `COc1ccc2[nH]cc(-c3nonc3-c3c[nH]c4ccc(Br)cc34)c2c1`, the growth in the experiment with HCT-15 colon is 19.9%; in the experiment with HT29 colon, 5.38% (active); with SNB-75 CNS it was 58.6%; in the experiment on SNB-19 CNS, 62.9%; in the experiment with U251 CNS, 42.2%; with PC-3 prostate, 39.8%. Also, the growth is 78.1% in the experiment with SK-MEL-5 melanoma; 56% in the experiment with UACC-62 melanoma; -33.4% (active) with LOX IMVI melanoma; 84.1% in the experiment on SK-MEL-28 melanoma; 73.1% in the experiment with SK-MEL-2 melanoma; 29.9% in the experiment on EKVX NSCLC. The growth with SN12C renal was 67.7%; in the experiment on UO-31 renal, 36.5%; in the experiment with TK-10 renal, 49.9%; in the experiment with ACHN renal, 38.7%; with CAKI-1 renal it was 24.8%; with A498 renal, 51.4%. For the same compound, the growth is 38.6% in the experiment on CCRF-CEM leukemia and 28.3% in the experiment on MOLT-4 leukemia.
As for `COc1cc(-c2nccc3[nH]c(-c4cccc5[nH]ccc45)nc23)cc(OC)c1OC`, the growth in the experiment on HCT-15 colon was 17.6%; with HT29 colon, -3.78% (active); with SNB-75 CNS it was 73.6%; in the experiment on SNB-19 CNS, 49.1%; with U251 CNS it was 13.6%; in the experiment with PC-3 prostate it was 11.8%. Besides, the growth was -45.8% (active) in the experiment with SK-MEL-5 melanoma; 51.4% in the experiment with UACC-62 melanoma; 20.6% with LOX IMVI melanoma; 76.9% with SK-MEL-28 melanoma; 35.8% in the experiment with SK-MEL-2 melanoma; 46.3% in the experiment with EKVX NSCLC. Further, the growth is 40.9% with SN12C renal; 34% in the experiment with UO-31 renal; 34.7% in the experiment with TK-10 renal; 17% in the experiment on ACHN renal; 31.4% in the experiment with CAKI-1 renal; -6.89% (active) in the experiment on A498 renal. Further, the values for the growth in the experiment with CCRF-CEM leukemia and with MOLT-4 leukemia were 11.7% and 19.9%, respectively.
Turning to `O=c1oc2c(cc1-c1ccccc1)c[n+]([O-])c1ccccc21`, the growth is 103% in the experiment on HCT-15 colon; 103% with HT29 colon; 93% in the experiment with SNB-75 CNS; 97.9% in the experiment with SNB-19 CNS; 97.9% in the experiment on U251 CNS; 97% with PC-3 prostate. For the same compound, the growth was 98.1% in the experiment with SK-MEL-5 melanoma; 97.4% with UACC-62 melanoma; 101% in the experiment on LOX IMVI melanoma; 109% with SK-MEL-28 melanoma; 109% in the experiment on SK-MEL-2 melanoma; 98.1% in the experiment with EKVX NSCLC. For the same compound, the growth is 97.2% in the experiment with SN12C renal; 90.4% in the experiment with UO-31 renal; 107% with TK-10 renal; 97.3% in the experiment with ACHN renal; 90.6% in the experiment with CAKI-1 renal; 105% with A498 renal. In addition, the growth in the experiment with CCRF-CEM leukemia was 101%; with MOLT-4 leukemia it was 102%.
As for `CSc1ccc2c3c(n(CCCn4ccnc4)c(=O)c2c1)-c1ccccc1C3=O`, the growth in the experiment with HCT-15 colon is 61.1%; with HT29 colon, 27.1%; in the experiment with SNB-75 CNS it was 51.6%; in the experiment on SNB-19 CNS, 33.2%; in the experiment on U251 CNS, 12.7%; with PC-3 prostate, 45.6%. Also, the growth in the experiment on SK-MEL-5 melanoma is 19.5%; in the experiment on UACC-62 melanoma, 19.8%; in the experiment with LOX IMVI melanoma, 1.75% (active); in the experiment with SK-MEL-28 melanoma, 78.5%; in the experiment on SK-MEL-2 melanoma, 97.1%; in the experiment with EKVX NSCLC, 84.4%. The growth in the experiment on SN12C renal is 45.1%; with UO-31 renal, 26.3%; in the experiment on TK-10 renal, 83.1%; in the experiment with ACHN renal, 12.4%; in the experiment on CAKI-1 renal it was 24.6%; in the experiment on A498 renal, 68.5%. Further, the growth was 15.6% in the experiment with CCRF-CEM leukemia and -3.86% (active) in the experiment on MOLT-4 leukemia.
